From PubChem BioAssay
L3MBTL1 inh-1: qHTS Assay for the Inhibitors of L3MBTL1; Lethal(3)malignant brain tumor-like protein 1 (Homo sapiens), Q9Y468; AlphaScreen L3MBTL1–H3K9me1 peptide binding; Potency, µM (series often up to 57.1 µM), for the others: top-dose activity, negative = inhibition, usual class: inhibitors; 0.66% of 230,000 active; AID 485360, 2010; note: % is set by controls: 0 for no effect and ±100 for the full control effect; nearly all actives have a fitted effect of over 60% in size
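First, the protein-peptide complex forms for 30 min at room temperature (L3MBTL1 50 nM, biotinylated H3K9me1 peptide 75 nM). Next, compounds are pin-transferred and incubated 30 min. Finally, AlphaScreen beads are added and read after 30 min.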
WRN helicase inh-1: qHTS for Inhibitors of WRN Helicase. 0.46% of 360,000 active. AID 651768, 2012. WRN helicase unwinding, fluorescent forked duplex, kinetic. Potency, µM (titrated, usually from 114 µM), for the others: at the top dose activity change, negative = inhibition, usual class: inhibitors. Bifunctional 3'-5' exonuclease/ATP-dependent helicase WRN (Homo sapiens), Q14191; note: % is set by controls: 0 for no effect and ±100 for the full control effect; nearly all actives have a fitted effect of over 55% in size
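WRN at 20 nM final preincubated with compound 15 min at room temperature; reaction started with 100 nM fluorophore/quencher forked duplex oligonucleotide and 2 mM ATP final. Unwinding followed kinetically by red fluorescence (ex 525, em 598 nm).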
APE1 inh-1: qHTS Assay for Inhibitors of the Human Apurinic/apyrimidinic Endonuclease 1 (APE1). DNA repair nuclease/redox regulator APEX1 (Homo sapiens), P27695. recombinant APE1, TAMRA/BHQ-2 abasic DNA cleavage fluorescence. Potency, µM (top dose mostly 65.8 µM), inactives show at the top dose activity change, negative = inhibition, hits mostly inhibitors. 0.35% of 350,000 active. AID 2517, 2012;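 note: plate controls were vehicle for no effect and reference inhibitor for full effect; nearly all actives have a fitted effect of over 55% in size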
Target sequence (P27695 whole entry, looked up): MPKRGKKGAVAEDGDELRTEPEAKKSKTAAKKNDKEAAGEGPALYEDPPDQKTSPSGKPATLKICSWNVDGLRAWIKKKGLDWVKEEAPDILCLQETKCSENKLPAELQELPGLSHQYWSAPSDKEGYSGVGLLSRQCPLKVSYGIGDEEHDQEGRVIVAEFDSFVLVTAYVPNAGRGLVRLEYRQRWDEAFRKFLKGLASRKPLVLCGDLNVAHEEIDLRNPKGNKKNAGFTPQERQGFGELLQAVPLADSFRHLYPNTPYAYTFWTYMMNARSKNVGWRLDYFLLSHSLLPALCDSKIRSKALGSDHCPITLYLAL
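Quantitative HTS: incision of a TAMRA/BHQ-2 double-stranded substrate bearing a tetrahydrofuran abasic site by 0.75 nM APE1 raises fluorescence. Substrate 50 nM final, added after 15 min compound preincubation at room temperature; progress as third-minus-first kinetic read difference.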
RECQ1 inh-1: qHTS Assay for Inhibitors of RecQ-Like Dna Helicase 1 (RECQ1). RECQ1 DNA unwinding, red fluorescence kinetic read. ATP-dependent DNA helicase Q1 (Homo sapiens), P46063. Potency, µM (doses to about 57.3 µM), inactives show at the top dose activity, negative = inhibition, hits mostly inhibitors. AID 2549, 2010. 0.54% of 240,000 active;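 note: plate controls were vehicle for no effect and no enzyme for full effect; nearly all actives have a fitted effect of over 30% in size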
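RECQ1T1 50 nM; forked duplex (20 bp + 30-nt ss tails) 200 nM, ATP 2 mM final; pH 8.0, 2 mM MgCl2, 2.5 ug/ml poly(dI-dC); 15 min compound preincubation; discontinuous kinetic read over 2 h at RT.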
BLM helicase inh-1: qHTS Assay for Inhibitors of Bloom's syndrome helicase (BLM) | RecQ-like DNA helicase BLM (Homo sapiens), P54132 | recombinant BLM DNA unwinding, fluorescence dequenching | Potency, µM (series often up to 56.1 µM), for the others: at the highest dose activity change, negative = inhibition, usual class: inhibitors | 0.2% of 350,000 active;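 note: plate controls were vehicle for no effect and no enzyme for full effect; nearly all actives have a fitted effect of over 35% in size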
APE1 dye cs: Counterscreen for APE1 Inhibitors: Fluorescent Dye Displacement Assay; shares compounds with APE1 inh-1; DNA fluorescent dye displacement counterscreen, fluorescence; Potency, µM (doses to about 28.5 µM), inactives show at the top dose activity change, negative = inhibition, most hits filed as inhibitors; 7% of 480 active; AID 2564, 2010;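 note: loss of thiazole orange fluorescence as the dye is displaced from duplex DNA; 0% = ThO with dsDNA and no compound and -100% = ThO without dsDNA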
Endo IV inh: Counterscreen for APE1 Inhibitors: qHTS Assay for Inhibitors of Endonuclease IV | E. coli Endo IV, fluorogenic AP-site DNA cleavage | AID 2565, 2010 | shares compounds with APE1 inh-1 | Potency, µM (titrated, usually from 27.1 µM), for inactives: at the highest dose activity change, negative = inhibition, usual class: inhibitors | 4% of 560 active;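 note: plate controls were uninhibited enzyme wells for no effect and no enzyme buffer wells for full effect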
APE1 inh-2: Confirmation qHTS Assay for Inhibitors of the Human Apurinic/apyrimidinic Endonuclease 1 (APE1); shares compounds with APE1 inh-1; purified APE1, fluorogenic abasic-site DNA cleavage; Potency, µM (top dose mostly 57.1 µM), without a hit: at the highest dose activity change, negative = inhibition, hits mostly inhibitors; 44% of 750 active; AID 2572, 2010; note: % is set by controls: 0 for no effect and ±100 for the full control effect; nearly all actives have a fitted effect of over 30% in size
APE1 FP inh: qHTS FP-Based Assay for Inhibitors of the Human Apurinic/apyrimidinic Endonuclease 1 (APE1); shares compounds with APE1 inh-1; APE1 binding to TAMRA-labelled double-stranded DNA, fluorescence polarization displacement; Potency, µM (doses to about 28.5 µM), for inactives: at the highest dose activity, negative = inhibition, most hits filed as inhibitors; 7% of 480 active; AID 2573, 2010; note: % is set by controls: 0 for no effect and ±100 for the full control effect
RECQ1 inh conf: Confirmation qHTS Assay for Inhibitors of RecQ-Like Dna Helicase 1 (RECQ1); AID 2708, 2010; 28% of 610 active; shares compounds with RECQ1 inh-1; RECQ1 helicase DNA unwinding, fluorescence; Potency, µM (doses to about 229 µM), for inactives: top-dose activity change, negative = inhibition, most hits filed as inhibitors; note: % is set by controls: 0 for no effect and ±100 for the full control effect; nearly all actives have a fitted effect of over 45% in size
ADP FP counter: Counterscreen for RECQ1 Inhibitors: ADP Fluorescence Polarization Displacement Assay | shares compounds with RECQ1 inh-1 | Potency, µM (doses to about 228 µM), for the others: top-dose activity change, negative = inhibition, usual class: inhibitors | ADP fluorescence polarization displacement counterscreen | 27% of 530 active; note: % is set by controls: 0 for no effect and ±100 for the full control effect; nearly all actives have a fitted effect of over 45% in size
RECQ1 inh-2: Confirmation qHTS Assay for Inhibitors of RecQ-Like Dna Helicase 1 (RECQ1) - Round 2 Cherry Picks | Potency, µM (titrated, usually from 119 µM), for inactives: at the highest dose activity, negative = inhibition, most hits filed as inhibitors | recombinant RECQ1 DNA unwinding, red fluorescence | AID 504841, 2011 | shares compounds with RECQ1 inh-1 | 15% of 1,100 active; note: % is set by controls: 0 for no effect and ±100 for the full control effect; nearly all actives have a fitted effect of over 50% in size
L3MBTL1 inh-2: qHTS Assay for the Inhibitors of L3MBTL1: Hit Validation; shares compounds with L3MBTL1 inh-1; L3MBTL1 methyl-lysine binding inhibition, biochemical qHTS; Potency, µM, hits mostly inhibitors; 91% of 500 active; AID 540279, 2011; note: nearly all actives have a fitted effect of over 70% in size
AlphaScreen ctr2: qHTS Assay for the Inhibitors of L3MBTL1: Hit Validationin AlphaScreen Counterscreen | AlphaScreen counterscreen, signal inhibition | AID 602224, 2012 | shares compounds with L3MBTL1 inh-1 | 500 tested, under 10 active | Potency, µM (top dose mostly 57.1 µM), inactives show at the top dose activity change, negative = inhibition, hits mostly inhibitors; note: 0% is about no effect
WRN helicase inh-2: qHTS for Inhibitors of WRN Helicase: Confirmatory Assay for Cherry-picked Compounds. shares compounds with WRN helicase inh-1. WRN helicase DNA unwinding, fluorescence kinetic. Potency, µM (titrated, usually from 57.1 µM), for inactives: top-dose activity, negative = inhibition, hits mostly inhibitors. 63% of 610 active. AID 720497, 2013; note: nearly all actives have a fitted effect of over 65% in size
TO DNA binding: qHTS for Inhibitors of WRN Helicase: Thiazole Orange DNA Binding Counterscreen | shares compounds with WRN helicase inh-1 | thiazole orange DNA binding displacement, fluorescence | Potency, µM (top dose mostly 57.1 µM), for the others: at the highest dose activity change, negative = inhibition, usual class: inhibitors | 10% of 610 active | AID 720499, 2013;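 note: drop in dye fluorescence marks compound binding to DNA; % is set by controls: 0 for no effect and ±100 for the full control effect; nearly all actives have a fitted effect of over 60% in size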
BLM helicase inh-2: qHTS for Inhibitors of WRN Helicase: BLM Helicase Counterscreen for WRN Inhibitors; shares compounds with WRN helicase inh-1; Recombinant BLM helicase DNA unwinding, red fluorescence; Potency, µM (doses to about 57.1 µM), without a hit: at the top dose activity change, negative = inhibition, usual class: inhibitors; 60% of 610 active; AID 720503, 2013; note: nearly all actives have a fitted effect of over 60% in size
* hit, by the source's call; i = inactive; ? = inconclusive; . = no result shown; [ ] = dose if it differs, or a comment. An excerpt weighted towards active compounds, which were near 0.92% of everything screened. Calls come from the whole dose curve; as a rule, active = well fitted curve in the direction sought with a large enough effect; inconclusive = small, poorly fitted or top-dose-only effect, or another doubt; inactive = no such curve, though single readings can be large; an effect the other way counts as inactive or inconclusive. Potency is the fitted concentration of half-maximal effect.

SMILES	L3MBTL1 inh-1	WRN helicase inh-1	APE1 inh-1	RECQ1 inh-1	BLM helicase inh-1	APE1 dye cs	Endo IV inh	APE1 inh-2	APE1 FP inh	WRN helicase inh-2	TO DNA binding	BLM helicase inh-2	others
COc1ccc(-c2csc(NC(=O)c3ccc(S(=O)(=O)N4CCc5ccccc5C4)cc3)n2)c(OC)c1	2.4%	-18.1%	17.2%	i	-4.3%	.	.	.	.	.	.	.	RECQ1 inh conf=4.0%;ADP FP counter=-9.7%
O=C(CSc1nnc(-c2cccc([S+](=O)([O-])N3CCCC3)c2)n1-c1ccccc1)Nc1ccc2c(c1)OCCO2	.	.	17.4%	.	.	.	.	.	.	.	.	.
Cc1ccc(CNC(=O)CCS(=O)(=O)c2ccc(Br)cc2)cc1	.	25.1µM*	?	?	-17.2%	.	.	?	.	3.83µM*	5.41µM*	2.15µM*	RECQ1 inh-2=?
O=C1CC(=O)N(Cc2ccco2)C(=O)N1	3.16µM*	25.1µM*	10µM*	?	62.7%	4.1%	20.6%	5.62µM*	-8.4%	7.64µM*	29.7%	4.29µM*	RECQ1 inh-2=?
CC(C)ON(C(C(=O)NO)C(C)C)S(=O)(=O)c1ccc(-c2ccccc2)cc1 (stereo unspecified)	.	.	-1.9%	-6.2%	-8.5%	.	.	.	.	.	.	.
CC(C(=O)O)N1C(=O)/C(=C/C=C/c2ccco2)SC1=S (stereo unspecified)	1.12µM*	2.38µM*	2.82µM*	6.31µM*	?	6.8%	97.2%	0.891µM*	12.6µM*	0.541µM*	-11.3%	0.961µM*
O=C(O)c1cccc(-n2cccc2/C=C/[N+](=O)[O-])c1	2.82µM*	20µM*	3.98µM*	?	60.5%	-4.5%	17.1%	4.47µM*	?	17.1µM*	-5.7%	19.2µM*	L3MBTL1 inh-2=1.68*;AlphaScreen ctr2=4.8%
O=C(COc1ccccc1C(=O)N/N=C\c1ccc(O)c(O)c1)N/N=C/c1ccc(O)c(O)c1	1.58µM*	0.267µM*	2.82µM*	1µM*	2µM*	6.31µM*	28.9%	2µM*	?	0.271µM*	19.2µM*	0.121µM*	RECQ1 inh conf=2.24µM*;ADP FP counter=-14.4%[91.9 µM]
O=C1/C(=C/C=C/c2ccco2)SC(=S)N1NS(=O)(=O)c1ccccc1	.	8.91µM*	2.51µM*	3.55µM*	?	-3.1%	115.6%	3.55µM*	?	4.82µM*	-18.2%	7.64µM*
C=CCn1c(=NC(=O)c2ccc(S(=O)(=O)N3CCc4ccccc4C3)cc2)sc2cc(S(N)(=O)=O)ccc21	6.6%	-0.4%	0.3%	-3.1%	-8.8%	.	.	.	.	.	.	.	RECQ1 inh conf=15.8%;ADP FP counter=-1.0%
CCC[C@@H]1C[C@@H](C(=O)N[C@@H]([C@H]2O[C@H](SC)[C@H](O)[C@@H](O)[C@H]2O)[C@H](C)Cl)N(C)C1	.	.	-0.1%[21 µM]	.	.	.	.	.	.	.	.	.
CC(=O)NN1C(=O)/C(=C/c2ccc(Br)o2)SC1=S	.	50.1µM*	31.6µM*	?	-9.9%	-8.1%	4.0%	?	19.4%	-19.8%	1.5%	-20.0%
Cc1ccc(CSc2nnc(-c3ccc(NS(=O)(=O)c4ccccc4)cc3)o2)cc1	0.6%	-18.7%	-9.9%	?	-4.0%	.	.	.	.	.	.	.	RECQ1 inh-2=-21.7%
CC[C@H](C)[C@H](NC(=O)[C@H](CO)NC(=O)[C@H](CC(C)C)NC(=O)[C@H](CO)NC(=O)[C@@H]1CCCN1C(=O)[C@H](CC(N)=O)NC(=O)[C@@H](N)CC(=O)O)C(=O)N[C@@H](CC(=O)O)C(=O)N[C@@H](CC(C)C)C(=O)N[C@H](C(=O)N[C@@H](Cc1ccccc1)C(=O)N[C@@H](Cc1cnc[nH]1)C(=O)N[C@@H](CC(C)C)C(=O)N[C@@H](CC(C)C)C(=O)N[C@@H](CCCNC(=N)N)C(=O)N[C@H](C(=O)N[C@@H](CC(C)C)C(=O)N[C@@H](CC(C)C)C(=O)N[C@@H](CCC(=O)O)C(=O)N[C@@H](CC(C)C)C(=O)N[C@@H](C)C(=O)N[C@@H](CCCNC(=N)N)C(=O)N[C@H](C(=O)N[C@@H](CCC(N)=O)C(=O)N[C@@H](CO)C(=O)N[C@@H](CCC(N)=O)C(=O)N[C@@H](CCCNC(=N)N)C(=O)N[C@@H](CCC(=O)O)C(=O)N[C@@H](CCCNC(=N)N)C(=O)N[C@@H](C)C(=O)N[C@@H](CCC(=O)O)C(=O)N[C@@H](CCC(N)=O)C(=O)N[C@@H](CC(N)=O)C(=O)N[C@@H](CCCNC(=N)N)C(=O)N[C@H](C(=O)N[C@H](C(=O)N[C@@H](Cc1ccccc1)C(=O)N[C@@H](CC(=O)O)C(=O)N[C@@H](CO)C(=O)N[C@H](C(N)=O)C(C)C)[C@@H](C)CC)[C@@H](C)CC)[C@@H](C)O)[C@@H](C)O)[C@@H](C)O	.	.	-0.6%	-11.4%	1.6%	.	.	.	.	.	.	.
